# Data published in PubChem BioAssay (EPA / NIEHS).
# Inconclusive results are not listed. The source made the active and inactive calls. Rule for the calls, unless noted: active = hit-call score of the fitted dose curve at least 0.9, where 1 is the maximum; inactive = score below 0.9.
# Assays:
# [1] = ATG_DR4_LXR_CIS: Attagene CIS-FACTORIAL HepG2 Assay for human Liver X Receptor (LXR), DR4 submotif (AID 2282929); details: HepG2 Attagene DR4 cis-reporter, mRNA transcription; actives raise or lower the signal
# Summary of the method: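 Endogenous factor activity at a DR4 cis-element is read as reporter mRNA in transiently transfected HepG2 cells. Exposure lasts 24 h; transcripts are amplified, fluorescently labelled and sized by capillary electrophoresis, with DMSO as baseline.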
# [2] = target: Hepatocyte nuclear factor 3-beta (Homo sapiens) (UniProt Q9Y261); assay: ATG_FoxA2_CIS: Attagene CIS-FACTORIAL HepG2 Assay for human Forkhead box A2 (FOXA2) (AID 2282942); details: HepG2 cis-reporter transcription factor activity, 24 h; actives raise or lower the signal
# Summary of the method: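 Cells: HepG2, transient multiplex reporter transfection. Exposure 24 h. Detection: reporter-specific RT-PCR, fluorescent labelling, restriction digest, capillary electrophoresis. Analysis: bidirectional curve fit, DMSO as negative control.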
# [3] = target: Heat shock factor protein 1 (Homo sapiens) (UniProt Q00613); assay: ATG_HSE_CIS: Attagene CIS-FACTORIAL HepG2 Assay for human Heat Shock Transcription Factor 1 (HSE) (AID 2282953); details: HepG2 HSE cis-reporter, Attagene RNA transcription; actives raise or lower the signal
# Summary of the method: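 After a 24 h incubation with test chemical, transfected HepG2 cells were harvested for RNA; reporter transcripts were measured by RT-PCR and capillary electrophoresis. Values reflect gain or loss of signal relative to DMSO.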
# [4] = ATG_RORE_CIS: Attagene CIS-FACTORIAL HepG2 Assay for human RAR-related Orphan Receptor Element (RORE) (AID 2282959); details: HepG2 Attagene cis-factorial RORE reporter, mRNA; actives raise or lower the signal
# Summary of the method: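 Multiplexed reporter assay measuring mRNA induction from a cis promoter element in transiently transfected HepG2 cells after 24 h treatment. Detection via RT-PCR and capillary electrophoresis fluorescence; DMSO serves as baseline.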
# [5] = target: Signal transducer and activator of transcription 3 (Homo sapiens) (UniProt P40763); assay: ATG_STAT3_CIS: Attagene CIS-FACTORIAL HepG2 Assay for human Signal Transducer and Activator of Transcription 3 (STAT3) (AID 2282963); details: HepG2, Attagene cis-factorial STAT3 reporter transcription; actives raise or lower the signal
# Summary of the method: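 Fluorescence intensity of 6-FAM-labelled reporter fragments, separated by capillary electrophoresis after RT-PCR, gave the signal. Cells were HepG2 transfected with cis-element reporter units and treated 24 h; fitting was bidirectional relative to DMSO.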
# [6] = ATG_TCF_b_cat_CIS: Attagene CIS-FACTORIAL HepG2 Assay for human T-Cell-Factor with beta-catenin (TCF/b-cat) (AID 2282965); details: HepG2 TCF/beta-catenin cis-reporter transcription, actives raise or lower the signal
# Summary of the method: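 HepG2 cells transiently transfected with cis-promoter-driven multiplexed reporter units; reporter mRNA measured 24 h after dosing by RT-PCR, FAM labelling, HpaI digestion and capillary electrophoresis. Bidirectional fitting relative to DMSO baseline.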
# [7] = ATG_TAL_CIS: Attagene CIS-FACTORIAL HepG2 Assay for human TAL Basal Promoter (AID 2282966); details: HepG2 Attagene cis-factorial TAL promoter reporter; actives raise or lower the signal;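 note: background control endpoint measuring basal TAL promoter reporter mRNA not a specific factor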
# Summary of the method: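 Background-control endpoint: basal TAL promoter reporter transcripts in transiently transfected HepG2, measured 24 h after dosing. Read-out by RT-PCR with fluorescent primer extension and capillary electrophoresis; gain or loss of signal fitted relative to DMSO.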
# [8] = ATG_TGFb_CIS: Attagene CIS-FACTORIAL HepG2 Assay for human Transforming Growth Factor (TGF) (AID 2282967); details: HepG2 Attagene CIS TGFb reporter, mRNA transcription; actives raise or lower the signal
# Summary of the method: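 Transcript-level reporter readout: HepG2 transfectants, 24 h exposure, RNA to cDNA, reporter-specific PCR, fluorescent primer extension, capillary sizing against ROX standards. Gain- or loss-of-signal relative to DMSO.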
# [9] = target: X-box-binding protein 1 (Homo sapiens) (UniProt P17861); assay: ATG_Xbp1_CIS: Attagene CIS-FACTORIAL HepG2 Assay for human X-box Binding Protein 1 (XBP1) (AID 2282972); details: HepG2 XBP1 cis-element reporter, Attagene multiplex; actives raise or lower the signal
# Summary of the method: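 Human hepatoma HepG2, cis-element reporter system, 24 h treatment; mRNA quantified by RT-PCR/CE fluorescence; fit relative to DMSO.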
# [10] = target: Transcriptional activator Myb (Homo sapiens) (UniProt P10242); assay: ATG_Myb_CIS: Attagene CIS-FACTORIAL HepG2 Assay for human Myeloblastosis (Myb) Proto-Oncogene Transcription Factor (AID 2282986); details: HepG2 Attagene CIS-FACTORIAL Myb reporter transcription; actives raise or lower the signal
# Summary of the method: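 Endogenous transcription factor activity at a Myb-responsive cis element is reported in human liver HepG2 cells after 24 h chemical treatment. Reporter mRNA is detected by RT-PCR and capillary electrophoresis fluorescence, with DMSO as baseline.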
# [11] = target: Nuclear respiratory factor 1 (Homo sapiens) (UniProt Q16656); assay: ATG_NRF1_CIS: Attagene CIS-FACTORIAL HepG2 Assay for human Nuclear Respiratory Factor 1 (NRF1) Orphan Gene (AID 2282987); details: HepG2 NRF1 cis-element reporter, Attagene multiplex; actives raise or lower the signal
# Summary of the method: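 Human hepatoma HepG2 cells carrying transfected promoter-regulated reporter units were incubated with test chemicals for 24 h. Reporter transcripts were measured by RT-PCR plus capillary electrophoresis, and endpoints derived by bidirectional fitting with DMSO as baseline.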
# [12] = target: Myc proto-oncogene protein (Homo sapiens) (UniProt P01106); assay: ATG_Myc_CIS: Attagene CIS-FACTORIAL HepG2 Assay for human Myelocytomatosis (Myc) Proto-Oncogene Transcription Factor (AID 2282990); details: HepG2, Attagene cis-reporter transcription factor activity; actives raise or lower the signal
# Summary of the method: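 Transiently transfected HepG2 cells bearing cis-promoter reporter units for endogenous transcription factors; 24 h exposure. Reporter mRNA measured by RT-PCR, 6-FAM primer extension, HpaI cut and capillary electrophoresis; bidirectional fit relative to DMSO.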
# [13] = ATG_NRF2_ARE_CIS: Attagene CIS-FACTORIAL HepG2 Assay for human Nuclear Factor Erythroid 2 Related Factor 2 (NFR2) response to Antioxidant Response Elements (ARE) (AID 2282992); details: HepG2 Attagene ARE/NRF2 reporter, transcription factor activity; actives raise or lower the signal
# Summary of the method: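 Fluorescence intensity of reporter-specific cDNA fragments, separated by capillary electrophoresis, reflects mRNA induction in transfected HepG2 cells at 24 h. Activity is fitted bidirectionally, DMSO serving as baseline.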
# [14] = ATG_Oct_MLP_CIS: Attagene CIS-FACTORIAL HepG2 Assay for human Octamer-Binding Transcription Factor (Oct) (AID 2282993); details: HepG2 Attagene cis-factorial Oct reporter, mRNA; actives raise or lower the signal
# Summary of the method: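 Cells of the HepG2 line express promoter-controlled reporter sequences whose mRNA levels, after 24 h treatment, are measured by RT-PCR and capillary electrophoresis. Increases and decreases are scored relative to DMSO.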
# [15] = target: Cellular tumor antigen p53 (Homo sapiens) (UniProt P04637); assay: ATG_p53_CIS: Attagene CIS-FACTORIAL HepG2 Assay for human p53 Transcription Factor (AID 2282994); details: HepG2 p53 cis-element reporter, Attagene mRNA; actives raise or lower the signal
# Summary of the method: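 Transiently transfected HepG2 (multiple cis reporter transcription units); exposure 24 h; reporter RNA via RT-PCR, 6-FAM extension, 2 h HpaI digest at 37 C, CE detection; DMSO baseline.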
# [16] = target: Nuclear receptor subfamily 1 group I member 2 (Homo sapiens) (UniProt O75469); assay: ATG_PXR_TRANS: Attagene TRANS-FACTORIAL HepG2 Assay for human Pregnane X Receptor (PXR) (AID 2283008; active = hit-call score of the fitted dose curve at least 0.9, where 1 is the maximum)
# Summary of the method: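 Transient HepG2 transfectants carrying multiplexed reporter transcription units; PXR activity read through a Gal4 chimera. 24 h exposure. RT-PCR/CE fluorescence; upward curve fit referenced to DMSO.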
# [17] = ATG_XTT_Cytotoxicity: Cytotoxicity Assessment in the Attagene TRANS-FACTORIAL HepG2 Assay (AID 2283584; active = hit-call score of the fitted dose curve at least 0.9, where 1 is the maximum;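 for AC50: cells exposed to compound for 24 h before reading; active means loss of viability signal versus DMSO baseline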)
# Summary of the method: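 Viability endpoint from XTT after 24 h chemical exposure of reporter-transfected human HepG2 liver cells; signal loss fitted relative to DMSO negative control.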
# [18] = ATG_AP_1_CIS: Attagene CIS-FACTORIAL HepG2 Assay for human Activator Protein 1 (AP-1) (AID 2282931); details: HepG2 Attagene cis-factorial AP-1 reporter mRNA; actives raise or lower the signal
# Summary of the method: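 Fluorescence of labelled PCR fragments separated by capillary electrophoresis gives reporter mRNA levels. HepG2 with transfected cis-regulated reporter units, 24 h exposure; DMSO serves as baseline for bidirectional curve fits.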
# [19] = target: Hypoxia-inducible factor 1-alpha (Homo sapiens) (UniProt Q16665); assay: ATG_HIF1a_CIS: Attagene CIS-FACTORIAL HepG2 Assay for human Hypoxia Inducible Factor 1 (HIF1A) (AID 2282951); details: HepG2 Attagene cis-factorial HIF1a reporter transcription; actives raise or lower the signal
# Summary of the method: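 HepG2, transient cis-reporter library, 24 h dosing. RNA → RT (oligo dT) → PCR → 6-FAM primer extension → HpaI → CE. Bidirectional curve fit vs DMSO.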
# [20] = ATG_VDRE_CIS: Attagene CIS-FACTORIAL HepG2 Assay for human Vitamin D Receptor Element (VDRE) (AID 2282968); details: HepG2 VDRE cis-reporter transcription, actives raise or lower the signal
# Summary of the method: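 Compounds were applied for 24 h to HepG2 cells transfected with promoter-regulated reporter units. Total RNA was reverse-transcribed, and reporter amplicons were fluorescently labelled and sized by capillary electrophoresis.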
# Transcriptional activator Myb (Homo sapiens), sequence (P10242 whole entry, looked up): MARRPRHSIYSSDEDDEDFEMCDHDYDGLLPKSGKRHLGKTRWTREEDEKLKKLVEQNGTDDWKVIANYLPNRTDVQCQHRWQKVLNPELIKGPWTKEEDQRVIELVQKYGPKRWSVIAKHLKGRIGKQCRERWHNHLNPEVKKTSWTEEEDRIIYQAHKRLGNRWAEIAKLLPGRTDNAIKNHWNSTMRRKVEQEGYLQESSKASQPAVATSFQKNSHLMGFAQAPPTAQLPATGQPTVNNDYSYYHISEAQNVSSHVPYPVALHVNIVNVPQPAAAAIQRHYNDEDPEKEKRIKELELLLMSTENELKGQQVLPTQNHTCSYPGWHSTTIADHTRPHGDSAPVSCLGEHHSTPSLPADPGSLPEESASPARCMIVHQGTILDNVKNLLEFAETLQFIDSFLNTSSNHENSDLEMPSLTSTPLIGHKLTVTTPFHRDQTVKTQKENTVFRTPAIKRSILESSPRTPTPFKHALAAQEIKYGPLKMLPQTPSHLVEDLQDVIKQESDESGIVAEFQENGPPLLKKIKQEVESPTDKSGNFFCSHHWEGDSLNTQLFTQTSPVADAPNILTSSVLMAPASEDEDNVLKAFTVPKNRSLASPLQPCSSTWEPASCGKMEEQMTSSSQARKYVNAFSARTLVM
# Hepatocyte nuclear factor 3-beta (Homo sapiens), sequence (Q9Y261 whole entry, looked up): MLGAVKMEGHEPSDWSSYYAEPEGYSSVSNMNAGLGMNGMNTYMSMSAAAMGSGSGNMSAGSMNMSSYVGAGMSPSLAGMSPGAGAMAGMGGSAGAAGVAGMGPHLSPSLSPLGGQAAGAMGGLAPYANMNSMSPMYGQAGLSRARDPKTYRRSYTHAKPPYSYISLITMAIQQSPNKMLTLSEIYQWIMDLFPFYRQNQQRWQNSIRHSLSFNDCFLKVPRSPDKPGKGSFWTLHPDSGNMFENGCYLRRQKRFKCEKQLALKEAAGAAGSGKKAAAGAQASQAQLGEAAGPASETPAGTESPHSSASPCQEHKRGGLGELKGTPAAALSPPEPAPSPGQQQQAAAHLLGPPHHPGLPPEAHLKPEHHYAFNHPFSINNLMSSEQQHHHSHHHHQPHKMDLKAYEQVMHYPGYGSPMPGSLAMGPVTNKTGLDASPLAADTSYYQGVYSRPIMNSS
# Heat shock factor protein 1 (Homo sapiens), sequence (Q00613 whole entry, looked up): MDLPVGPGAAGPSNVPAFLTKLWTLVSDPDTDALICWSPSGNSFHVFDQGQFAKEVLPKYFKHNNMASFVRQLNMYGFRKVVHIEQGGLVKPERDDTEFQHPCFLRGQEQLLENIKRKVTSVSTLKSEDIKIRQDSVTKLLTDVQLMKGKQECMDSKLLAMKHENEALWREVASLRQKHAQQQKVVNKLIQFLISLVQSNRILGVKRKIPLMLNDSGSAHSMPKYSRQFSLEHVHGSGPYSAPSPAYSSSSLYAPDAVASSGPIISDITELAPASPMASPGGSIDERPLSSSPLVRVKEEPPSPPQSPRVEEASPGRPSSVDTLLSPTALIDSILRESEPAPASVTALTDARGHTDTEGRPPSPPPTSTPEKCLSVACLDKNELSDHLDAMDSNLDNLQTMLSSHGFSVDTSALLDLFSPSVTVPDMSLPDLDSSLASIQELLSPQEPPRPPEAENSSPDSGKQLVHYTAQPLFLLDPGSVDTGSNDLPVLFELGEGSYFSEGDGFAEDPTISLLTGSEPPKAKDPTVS
# X-box-binding protein 1 (Homo sapiens), sequence (P17861 whole entry, looked up): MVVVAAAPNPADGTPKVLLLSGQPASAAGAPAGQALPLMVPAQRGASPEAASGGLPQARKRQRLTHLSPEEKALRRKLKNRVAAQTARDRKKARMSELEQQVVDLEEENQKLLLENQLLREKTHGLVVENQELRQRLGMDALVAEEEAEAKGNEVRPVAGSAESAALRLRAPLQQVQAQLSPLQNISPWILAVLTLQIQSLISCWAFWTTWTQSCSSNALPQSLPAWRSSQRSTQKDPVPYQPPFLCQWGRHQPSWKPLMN
# Signal transducer and activator of transcription 3 (Homo sapiens), sequence (P40763 whole entry, looked up, the tested form may be a part): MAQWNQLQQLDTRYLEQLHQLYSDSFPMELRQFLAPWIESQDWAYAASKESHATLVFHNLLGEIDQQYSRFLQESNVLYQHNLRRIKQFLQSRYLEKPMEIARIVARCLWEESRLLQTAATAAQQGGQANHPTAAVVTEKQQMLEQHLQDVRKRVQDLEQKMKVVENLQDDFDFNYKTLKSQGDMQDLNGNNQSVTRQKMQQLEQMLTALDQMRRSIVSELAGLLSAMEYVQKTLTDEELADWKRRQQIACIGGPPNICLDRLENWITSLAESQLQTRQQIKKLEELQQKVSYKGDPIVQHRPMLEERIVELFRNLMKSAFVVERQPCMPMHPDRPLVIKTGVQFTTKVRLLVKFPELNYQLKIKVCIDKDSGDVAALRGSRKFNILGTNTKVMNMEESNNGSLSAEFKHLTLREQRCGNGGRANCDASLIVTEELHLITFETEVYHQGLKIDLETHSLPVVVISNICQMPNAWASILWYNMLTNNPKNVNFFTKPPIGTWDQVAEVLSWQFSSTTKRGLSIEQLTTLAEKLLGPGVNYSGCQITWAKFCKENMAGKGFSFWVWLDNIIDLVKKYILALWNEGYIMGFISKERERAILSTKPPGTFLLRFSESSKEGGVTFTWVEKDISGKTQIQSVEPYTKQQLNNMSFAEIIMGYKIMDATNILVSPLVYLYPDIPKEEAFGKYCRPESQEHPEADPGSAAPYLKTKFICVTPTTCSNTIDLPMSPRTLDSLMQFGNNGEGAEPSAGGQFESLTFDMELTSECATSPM
# Nuclear receptor subfamily 1 group I member 2 (Homo sapiens), sequence (O75469 whole entry, looked up, the tested form may be a part): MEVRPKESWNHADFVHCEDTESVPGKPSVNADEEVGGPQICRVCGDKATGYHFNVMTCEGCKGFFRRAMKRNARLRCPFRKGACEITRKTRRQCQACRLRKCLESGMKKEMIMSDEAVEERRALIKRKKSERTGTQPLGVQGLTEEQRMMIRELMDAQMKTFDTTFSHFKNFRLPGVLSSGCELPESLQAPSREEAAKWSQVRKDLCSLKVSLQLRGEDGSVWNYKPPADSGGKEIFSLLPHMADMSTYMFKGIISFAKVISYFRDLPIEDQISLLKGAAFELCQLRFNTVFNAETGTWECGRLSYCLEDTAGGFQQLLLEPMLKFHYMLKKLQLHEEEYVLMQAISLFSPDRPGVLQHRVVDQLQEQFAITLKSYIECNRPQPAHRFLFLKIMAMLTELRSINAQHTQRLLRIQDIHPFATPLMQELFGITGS
# Myc proto-oncogene protein (Homo sapiens), sequence (P01106 whole entry, looked up): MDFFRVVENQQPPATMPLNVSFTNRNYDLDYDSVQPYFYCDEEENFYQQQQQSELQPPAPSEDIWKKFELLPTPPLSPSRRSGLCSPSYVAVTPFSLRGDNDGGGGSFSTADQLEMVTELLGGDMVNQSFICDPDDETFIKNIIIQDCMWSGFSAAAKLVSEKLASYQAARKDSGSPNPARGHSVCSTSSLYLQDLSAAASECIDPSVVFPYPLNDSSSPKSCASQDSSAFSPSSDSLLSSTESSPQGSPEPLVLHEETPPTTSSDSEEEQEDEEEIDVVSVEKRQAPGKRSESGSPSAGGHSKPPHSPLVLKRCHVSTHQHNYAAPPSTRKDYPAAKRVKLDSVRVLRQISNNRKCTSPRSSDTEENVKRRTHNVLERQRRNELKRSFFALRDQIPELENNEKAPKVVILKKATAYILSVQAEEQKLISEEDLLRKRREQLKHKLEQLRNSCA
# Cellular tumor antigen p53 (Homo sapiens), sequence (P04637 whole entry, looked up): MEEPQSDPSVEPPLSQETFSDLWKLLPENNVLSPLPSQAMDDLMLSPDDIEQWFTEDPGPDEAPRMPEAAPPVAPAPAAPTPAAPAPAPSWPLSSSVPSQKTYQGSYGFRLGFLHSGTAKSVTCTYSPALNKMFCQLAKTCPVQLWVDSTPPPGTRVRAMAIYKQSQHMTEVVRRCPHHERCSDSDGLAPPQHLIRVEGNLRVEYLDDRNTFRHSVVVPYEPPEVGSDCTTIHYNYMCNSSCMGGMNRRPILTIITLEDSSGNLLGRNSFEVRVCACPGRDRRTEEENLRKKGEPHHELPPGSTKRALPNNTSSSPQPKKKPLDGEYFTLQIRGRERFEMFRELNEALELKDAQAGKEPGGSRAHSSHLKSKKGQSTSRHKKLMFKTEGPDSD
# Hypoxia-inducible factor 1-alpha (Homo sapiens), sequence (Q16665 whole entry, looked up): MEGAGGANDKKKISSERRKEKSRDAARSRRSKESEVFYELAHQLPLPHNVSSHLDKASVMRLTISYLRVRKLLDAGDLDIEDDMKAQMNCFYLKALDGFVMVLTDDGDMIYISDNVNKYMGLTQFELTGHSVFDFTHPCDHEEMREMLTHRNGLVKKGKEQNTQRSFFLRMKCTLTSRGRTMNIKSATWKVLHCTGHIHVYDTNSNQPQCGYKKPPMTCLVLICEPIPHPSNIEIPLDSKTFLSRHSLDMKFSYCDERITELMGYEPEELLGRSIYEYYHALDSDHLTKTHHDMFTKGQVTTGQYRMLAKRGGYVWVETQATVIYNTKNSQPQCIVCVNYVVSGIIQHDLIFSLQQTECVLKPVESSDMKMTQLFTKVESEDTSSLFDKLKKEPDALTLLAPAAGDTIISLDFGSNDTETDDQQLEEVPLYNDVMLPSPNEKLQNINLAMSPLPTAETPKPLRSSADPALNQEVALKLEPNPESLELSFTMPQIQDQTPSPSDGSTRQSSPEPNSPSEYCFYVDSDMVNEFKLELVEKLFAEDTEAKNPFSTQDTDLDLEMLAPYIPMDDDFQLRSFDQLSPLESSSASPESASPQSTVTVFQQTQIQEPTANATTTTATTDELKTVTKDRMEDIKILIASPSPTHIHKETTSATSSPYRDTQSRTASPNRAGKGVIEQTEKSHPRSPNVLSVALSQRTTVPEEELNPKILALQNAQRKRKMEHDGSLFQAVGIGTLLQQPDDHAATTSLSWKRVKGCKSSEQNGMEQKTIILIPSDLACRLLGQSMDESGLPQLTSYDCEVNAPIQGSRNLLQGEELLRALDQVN
smiles,measurement,setting,value
C[C@H]1C[C@H]2[C@@H]3CCC4=CC(=O)C=C[C@]4(C)[C@@]3(F)[C@@H](O)C[C@]2(C)[C@@]1(O)C(=O)CO,AC50,[1],166 µM (active)
same,outcome,[2],inactive
same,outcome,[3],inactive
same,outcome,[4],inactive
same,outcome,[5],inactive
same,AC50,[6],150 µM (active)
same,outcome,[7],inactive
same,outcome,[8],inactive
same,AC50,[9],158 µM (active)
same,AC50,[10],180 µM (active)
same,outcome,[11],inactive
same,outcome,[12],inactive
same,AC50,[13],100 µM (active)
same,outcome,[14],inactive
same,AC50,[15],39.4 µM (active)
same,AC50,[16],0.685 µM (active)
same,outcome,[17],inactive
CCCC[N+]1(C)CCCC1,outcome,[1],inactive
same,outcome,[18],inactive
same,outcome,[2],inactive
same,outcome,[19],inactive
same,outcome,[3],inactive
same,outcome,[4],inactive
same,outcome,[5],inactive
same,outcome,[6],inactive
same,outcome,[7],inactive
same,outcome,[8],inactive
same,outcome,[9],inactive
same,outcome,[10],inactive
same,outcome,[11],inactive
same,outcome,[12],inactive
same,outcome,[13],inactive
same,outcome,[14],inactive
same,outcome,[15],inactive
same,outcome,[17],inactive
Nc1nnc(-c2ccc([N+](=O)[O-])o2)o1,outcome,[1],inactive
same,outcome,[2],inactive
same,outcome,[19],inactive
same,outcome,[3],inactive
same,outcome,[4],inactive
same,outcome,[5],inactive
same,outcome,[6],inactive
same,outcome,[7],inactive
same,outcome,[8],inactive
same,outcome,[20],inactive
same,outcome,[9],inactive
same,outcome,[10],inactive
same,outcome,[11],inactive
same,AC50,[12],12 µM (active)
same,AC50,[13],20.8 µM (active)
same,outcome,[14],inactive
same,outcome,[15],inactive
same,AC50,[17],159 µM (active)
CCOC(=O)c1ccccc1,AC50,[1],128 µM (active)
same,outcome,[18],inactive
same,outcome,[2],inactive
same,outcome,[19],inactive
same,outcome,[3],inactive
same,outcome,[4],inactive
same,outcome,[5],inactive
same,outcome,[6],inactive
same,outcome,[7],inactive
same,outcome,[8],inactive
same,outcome,[20],inactive
same,outcome,[9],inactive
same,outcome,[10],inactive
same,outcome,[11],inactive
same,outcome,[12],inactive
same,outcome,[13],inactive
same,outcome,[15],inactive
same,outcome,[16],inactive
CCCCC(CC)COC(=O)CS (stereo not drawn),outcome,[1],inactive
same,outcome,[18],inactive
same,outcome,[2],inactive
same,outcome,[19],inactive
same,outcome,[3],inactive
same,outcome,[5],inactive
same,outcome,[6],inactive
same,outcome,[7],inactive
same,outcome,[8],inactive
same,AC50,[20],26.4 µM (active)
same,outcome,[9],inactive
same,outcome,[10],inactive
same,outcome,[11],inactive
same,outcome,[12],inactive
same,outcome,[13],inactive
same,outcome,[14],inactive
same,outcome,[15],inactive
same,outcome,[16],inactive
CCCC(=O)OC/C=C(\C)CCC=C(C)C,outcome,[1],inactive
same,outcome,[2],inactive
same,outcome,[19],inactive
same,outcome,[3],inactive
same,outcome,[4],inactive
same,outcome,[5],inactive
same,outcome,[6],inactive
same,outcome,[7],inactive
same,outcome,[8],inactive
same,outcome,[20],inactive
same,outcome,[9],inactive
same,outcome,[10],inactive
same,outcome,[11],inactive
same,outcome,[12],inactive
same,outcome,[13],inactive
same,outcome,[16],inactive
same,outcome,[17],inactive
O=S(=O)(O)c1cccc2ccccc12,outcome,[1],inactive
same,outcome,[18],inactive
same,outcome,[2],inactive
same,outcome,[19],inactive
same,outcome,[3],inactive
same,outcome,[4],inactive
same,outcome,[5],inactive
same,outcome,[6],inactive
same,outcome,[7],inactive
same,outcome,[8],inactive
same,outcome,[9],inactive
same,outcome,[10],inactive
same,outcome,[11],inactive
same,outcome,[12],inactive
same,outcome,[13],inactive
same,outcome,[15],inactive
same,outcome,[16],inactive
CN1CCCC1,outcome,[1],inactive
same,outcome,[18],inactive
same,outcome,[2],inactive
same,outcome,[19],inactive
same,outcome,[3],inactive
same,outcome,[4],inactive
same,outcome,[5],inactive
same,outcome,[6],inactive
same,outcome,[7],inactive
same,outcome,[8],inactive
same,outcome,[20],inactive
same,outcome,[9],inactive
same,outcome,[10],inactive
same,outcome,[11],inactive
same,outcome,[12],inactive
same,AC50,[13],26.2 µM (active)
same,outcome,[14],inactive
same,outcome,[15],inactive
same,outcome,[16],inactive
same,outcome,[17],inactive
